Data on 54 sequences can be found in publication PMC7819943, “Rice protein-binding microarrays: a tool to detect cis-acting elements near promoter regions in rice”.

Whole data set: some 68,000 sequences, median “fluorescence intensity (a.u.)” near 9,100, cut for the highest 2% near 16,000. Many of the other results were omitted from the sample, so the highest values are more common in it than they were.

OsWRKY34, sequence (Q0JBA9 entry or part of it): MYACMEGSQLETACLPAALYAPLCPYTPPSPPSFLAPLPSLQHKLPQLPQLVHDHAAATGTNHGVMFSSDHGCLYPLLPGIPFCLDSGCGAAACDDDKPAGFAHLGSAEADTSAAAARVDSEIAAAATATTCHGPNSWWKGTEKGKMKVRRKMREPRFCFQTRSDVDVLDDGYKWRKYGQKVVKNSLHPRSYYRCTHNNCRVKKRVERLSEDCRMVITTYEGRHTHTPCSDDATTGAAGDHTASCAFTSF

This experiment has as its target OsWRKY34 (Oryza sativa, UniProt Q0JBA9 1-250). Kind of experiment: protein-binding microarray (RPBM); PBS, 2% BSA, 51.3 ng/ul salmon testes DNA, 50 uM zinc acetate, 200 nM TF, 25 C, 1 h; high values mean tight binding. As to conditions: protein: recombinant; tags: N-terminal polyhistidine and DsRed monomer fusion (pET32a); label: CyDye5-dUTP incorporated in the synthesized complementary strand; 3' TTTTT single-stranded linker to array surface; dsDNA, one strand shown. An outline of the steps:
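Polyhistidine-tagged DsRed fusions of transcription factors, joined at the N-terminus, were expressed in E. coli BL21-CodonPlus and isolated on Ni–NTA. They were incubated at 200 nM for 1 h at 25 °C on a custom Agilent array, double-stranded and BSA-blocked, in PBS with 2% BSA, salmon testes DNA and 50 µM zinc acetate. The binding signal is per-feature fluorescence intensity (arbitrary units) read on an Axon 4000B scanner after washing.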
For the sequence “CCCCATCCATTGCAACGGCAACATACACACACCACCACCACGGAGTCACCTAGTGCAG”, the binding signal was 8350 fluorescence intensity (a.u.).

On to “GCTTCTGCTTCTTCTTGTTCTTGTTGCTGTTGGTAATACTCGGAGTCACCTAGTGCAG”, for which the binding signal is 11000 fluorescence intensity (a.u.).

On to “CGCCGCCATTTCCGCCTCTTCTTCTCTTAAACAAAAAGCCCGGAGTCACCTAGTGCAG”, for which the binding signal is 10200 fluorescence intensity (a.u.).

On to “CTGGTGGTCGGTTCAGTCGGGCGGGCGGGCGGGCTCACCGCGGAGTCACCTAGTGCAG”, for which the binding signal is 22800 fluorescence intensity (a.u.). As for “GAAATATCAACAACCCTATAAAAAAAGTCAACCCATGTACCGGAGTCACCTAGTGCAG”, the binding signal is 9120 fluorescence intensity (a.u.). For “TTCTTCGGTGGTGGTGGTGGTGGGATGGAAGAGGAGGAAGCGGAGTCACCTAGTGCAG” the value was 25800 fluorescence intensity (a.u.); for “GGAGGGCGGGCTGTTATATTCTTCACACCTTGCATGTAAGCGGAGTCACCTAGTGCAG”, 18700 fluorescence intensity (a.u.). “TTTGCAGGTTTCGTTTGCATTTGCGGGGCGGGCATATATGCGGAGTCACCTAGTGCAG”: the binding signal was 21600 fluorescence intensity (a.u.). To “AGGAGGCGGGGCGGGGCGGCGGCGGCGGCGGCGGCGCCCGCGGAGTCACCTAGTGCAG” belongs 11500 fluorescence intensity (a.u.).

Take “ACATACACTACACACCCTGTTCTTGCAGTACGCCAATTAACGGAGTCACCTAGTGCAG”: the binding signal was 9780 fluorescence intensity (a.u.).

“TGCTCTTTTTTTCTTGATTATAACCTTCCGGGGTAGTTTTCGGAGTCACCTAGTGCAG”: the binding signal is 8720 fluorescence intensity (a.u.). To “ACGTAGGAAGGTGGAAGCGGTTTCTTGGGGTTTGGATATGCGGAGTCACCTAGTGCAG” belongs 11000 fluorescence intensity (a.u.).

Regarding “CGATCTTGCCCTGGTTGGTTGGTGGTGGTGGTGGGTTTTGCGGAGTCACCTAGTGCAG”, the binding signal was 37100 fluorescence intensity (a.u.). In the case of “AGGGAGGAGTACATCTAGTAGTATAGGGGAGAGGGTGGGCCGGAGTCACCTAGTGCAG”, the binding signal was 11500 fluorescence intensity (a.u.).

“GGGATGTGGCGGGCGGTGGGTCCAGGGAGGAGGAGGAGAACGGAGTCACCTAGTGCAG”: the binding signal was 15000 fluorescence intensity (a.u.). To “CGGCGGAGGAGGAGGTTTCTTGCTCGTTTCTTGGGTTGCGCGGAGTCACCTAGTGCAG” belongs 10800 fluorescence intensity (a.u.); to “CGGCTCGCTCAACCATACCACCTTTTCAAATTCATTTTTCCGGAGTCACCTAGTGCAG”, 11600 fluorescence intensity (a.u.).

Turning to “TCTTCGTATAAAAAGTATGACGCCGTTGACTTTTCATATACGGAGTCACCTAGTGCAG”, the binding signal was 14500 fluorescence intensity (a.u.).

For “TGACGCCGTTGACTTTTTTAAACATGTTTGATCGTTCGTCCGGAGTCACCTAGTGCAG”, the binding signal is 35900 fluorescence intensity (a.u.). For “AGATGGATGCTCTGCCCGCCGCCCTACCACCCTCTGCCATCGGAGTCACCTAGTGCAG” the value was 8030 fluorescence intensity (a.u.); for “GTGTTGTGGTTTACTGAATTGATGTTTGGCTTAAGTGATGCGGAGTCACCTAGTGCAG”, 11800 fluorescence intensity (a.u.). For “TACACTAACCCTACCATCCCGTACACCACCGAAACCCTAACGGAGTCACCTAGTGCAG” the value was 8330 fluorescence intensity (a.u.); for “GCCTCTTTTTTGTCGCTCTCACTGTCTCACACCTACACGTCGGAGTCACCTAGTGCAG”, 16400 fluorescence intensity (a.u.); for “CTTCTCCCATGCGCCGCCGCAATCTCATCTCTCTGTTTTTCGGAGTCACCTAGTGCAG”, 9220 fluorescence intensity (a.u.). For “TAGTTTCTTGTTTTCAGTTTTTTTTTCTTGTCATTTTTTTCGGAGTCACCTAGTGCAG” the value was 19500 fluorescence intensity (a.u.); for “CCTCATGATGATGCCGAACGTCTCGACATTGACCGCGCCCCGGAGTCACCTAGTGCAG”, 9370 fluorescence intensity (a.u.); for “AATCGATTCTCCACTACTCTCTCGTCATTGTTCCCATGTTCGGAGTCACCTAGTGCAG”, 20100 fluorescence intensity (a.u.).

Turning to “GAGCTGGGGTGGTGTTTGTTTGTGGGTGTGTTTGTGTGCTCGGAGTCACCTAGTGCAG”, the binding signal is 15900 fluorescence intensity (a.u.). For “ATATATATATATATATATATATAGAGAGAGAGAGAGAGACCGGAGTCACCTAGTGCAG”, the binding signal was 8980 fluorescence intensity (a.u.). As to “TCATTCCTATGTTTTTTCTGTGTTTTGCAATTCTCTGTTTCGGAGTCACCTAGTGCAG”, the binding signal is 14900 fluorescence intensity (a.u.). Turning to “TCATCGCGGGGCGGGGTGTAGCGGGTGCGAAAAGGAGGCGCGGAGTCACCTAGTGCAG”, the binding signal is 9910 fluorescence intensity (a.u.).

As to “GATCCTATCATTTTCAACGATGTTAAATCGTCACAGGCTTCGGAGTCACCTAGTGCAG”, the binding signal was 8310 fluorescence intensity (a.u.). For “GCGGTTGGGTTTGTGTGGTTTTTTTTGAAGGCGGAGTTGTCGGAGTCACCTAGTGCAG” the value was 12100 fluorescence intensity (a.u.); for “GGGTTCTTGGCTACTGGGGCTGTCTCTCTATCTTTCTTGACGGAGTCACCTAGTGCAG”, 21600 fluorescence intensity (a.u.); for “TTCACCCACGTTTCTGCCCAACCCTCTCACCCTAGCTTAGCGGAGTCACCTAGTGCAG”, 10800 fluorescence intensity (a.u.). With “ATTTTTATACGGACTCTAAACTCTACTTTTAATTTTATTACGGAGTCACCTAGTGCAG”, the binding signal is 8490 fluorescence intensity (a.u.).

As for “GCGCATGGTGTTCGGGAAGAAGTACATCGTCGAGGAGGGGCGGAGTCACCTAGTGCAG”, the binding signal is 8540 fluorescence intensity (a.u.). For the sequence “GTTGGGAAGGAAAGGGAGGGGTTGGTGCTCTCCTCCTCTTCGGAGTCACCTAGTGCAG”, the binding signal was 9740 fluorescence intensity (a.u.). To “AGCAAATTCCTTTATGTTTTTTCTTATGTCTTCTCCAGCTCGGAGTCACCTAGTGCAG” belongs 9040 fluorescence intensity (a.u.). For “CACTACTATCTGCCTCACCGTTAACCCTACCGAATAAATTCGGAGTCACCTAGTGCAG” the value was 8880 fluorescence intensity (a.u.); for “ACCATGGGCGCACACGCTTCACTGCGTCTTTTTCCATCCACGGAGTCACCTAGTGCAG”, 8320 fluorescence intensity (a.u.); for “CATTGTTTTCTAATATTCGGCCATGGCTTTTGACATTTTACGGAGTCACCTAGTGCAG”, 8430 fluorescence intensity (a.u.). “AGATTACGCCGTTAACTTTTTCTCACATGTTTGACCATTCCGGAGTCACCTAGTGCAG”: the binding signal was 11000 fluorescence intensity (a.u.). For “CACCTGCCTCCTCCTACCACCAGCCGCCGCCGACGACTAACGGAGTCACCTAGTGCAG” the value was 8550 fluorescence intensity (a.u.); for “TTTCTACACCCTGTAGATCCTTGGACCCACATGCAGACCACGGAGTCACCTAGTGCAG”, 8730 fluorescence intensity (a.u.).

On to “TCGAAATGTTTGACACCGTTGACTTTTTAGCACATGTTTACGGAGTCACCTAGTGCAG”, for which the binding signal is 19000 fluorescence intensity (a.u.). For “ACGTTGTTTGTGTCACGCTTCTCAAATCCCTTGGTGTTCTCGGAGTCACCTAGTGCAG” the value was 11700 fluorescence intensity (a.u.). For “CGTGAGGAATGGGATTTTTATTTTGCTGGTTACTGTTTGACGGAGTCACCTAGTGCAG” the value was 10000 fluorescence intensity (a.u.); for “CCTACCCCTACCGCTCCTGCCTGCTTCGCCCGCCGCCGCCCGGAGTCACCTAGTGCAG”, 8340 fluorescence intensity (a.u.); for “TTGATGGGTTTTGGGTTTTTGTGCTGCTCCTTTTTCGTAACGGAGTCACCTAGTGCAG”, 19800 fluorescence intensity (a.u.). As to “TGCGGATGGGATGGAGAGCGCAGGAGGGGTGGGTTGTTGTCGGAGTCACCTAGTGCAG”, the binding signal was 10800 fluorescence intensity (a.u.). Regarding “TTAATGTATGACGCCGTTGACTTTTTAATCAACGTTTGACCGGAGTCACCTAGTGCAG”, the binding signal was 25900 fluorescence intensity (a.u.). For “AAAATTTTTCTATTCAATTCTTTTCGTTTTTGGACCTCTCCGGAGTCACCTAGTGCAG” the value was 8660 fluorescence intensity (a.u.). Turning to “CCTCCGTTTCTAAATATTTAACGCCATTGACTTTTTAGCACGGAGTCACCTAGTGCAG”, the binding signal was 9160 fluorescence intensity (a.u.).
